Laboratory results published in PubChem BioAssay (NCI).
This is part of a sample that, as a whole, favours compounds with a hit. Of some 79,000 tested, about 15% had one in any assay. No stated cut-off is given here; in the data, active means growth inhibition above about 70%; inactive means the rest.

Tests used:
[1] = NCI Yeast Anticancer Drug Screen. Data for the rad50 strain (AID 155);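 further: 0% = growth of vehicle-only cultures of the same strain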; settings: S. cerevisiae rad50 strain growth inhibition; at 50.0 µM; active compounds read high
Method in brief: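 A DNA repair-deficient yeast mutant serves as the test organism; compound-induced growth inhibition is calculated against vehicle-treated cells.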

[2] = NCI Yeast Anticancer Drug Screen. Data for the mec2-1 strain (AID 157); settings: S. cerevisiae mec2-1 strain, at 50.0 µM, active compounds read high
Method in brief: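 Each compound was tested on mec2-1 yeast, a strain altered in DNA damage repair or cell cycle control. Growth inhibition is reported relative to vehicle.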

[3] = NCI Yeast Anticancer Drug Screen. Data for the sgs1 mgt1 strain (AID 161);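 further: 0% = growth of cultures given vehicle only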; settings: S. cerevisiae sgs1 mgt1 strain, at 50.0 µM, active compounds read high
Method in brief: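 Test agents were incubated with a DNA-repair-mutant yeast strain. Growth was then read and compared against vehicle-treated controls.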

[4] = NCI Yeast Anticancer Drug Screen. Data for the cln2 rad14 strain (AID 165);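 further: 0% = growth equal to vehicle treated cultures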; settings: S. cerevisiae cln2 rad14 strain, at 50.0 µM, active compounds read high
Method in brief: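 Test compounds were added to cln2 rad14 yeast cultures; inhibition of growth was then determined by comparison with vehicle treatment.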

[5] = NCI Yeast Anticancer Drug Screen. Data for the bub3 strain (AID 167); settings: S. cerevisiae bub3 mutant strain, at 50.0 µM, active compounds read high
Method in brief: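 Inhibition values come from growth of compound-treated mutant yeast normalised to vehicle-treated controls.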

[6] = NCI Yeast Anticancer Drug Screen. Data for the mlh1 rad18 strain (AID 175); settings: S. cerevisiae mlh1 rad18 strain growth inhibition; at 50.0 µM; active compounds read high
Method in brief: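 Inhibition values reflect reduced growth of mutant yeast versus vehicle-treated controls following compound exposure; the mutations affect DNA damage repair.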

Measured: growth inhibition

COc1cccc(-n2cnc3c(=O)[nH]cnc32)c1
inactive: [1] -18.7% | [2] -13.3% | [3] -10.9% | [4] -34.9% | [5] -5.65% | [6] -40%

COC(=O)C1(CCSc2ccccc2)CCCC1=O (stereo unspecified)
inactive: [1] 29.3% | [2] -33% | [3] 14.8% | [4] 5.05% | [5] 27% | [6] 6.65%

CC(=O)Nc1cccc(N=NN(C)C)c1
inactive: [1] 14.2% | [2] 14.1% | [3] 39% | [4] 20.5% | [5] 34.4% | [6] 29.6%

COc1ccc(/C=N/N2CN(C(C)C(=O)O)C(O)(CCl)N=C2N)cc1OC (stereo unspecified)
inactive: [1] 0.95% | [2] -8.95% | [3] -3% | [4] -27.4% | [5] 5.1% | [6] -1.5%

O=C(c1ccccc1)C(c1ccccc1)N(CCO)CCO (stereo unspecified)
inactive: [1] -9.8% | [2] -17.4% | [3] -2.85% | [4] -13.4% | [5] 20.6% | [6] -17.3%

CC1(C)CC(=O)C(C(CCC2CCCCC2=O)C2C(=O)CC(C)(C)CC2=O)C(=O)C1 (stereo unspecified)
inactive: [1] 38.5% | [2] 7.95% | [3] 10% | [4] 1.95% | [5] 9.35% | [6] 19.6%

C=CCSCC1Nc2cc(Cl)c(S(N)(=O)=O)cc2S(=O)(=O)N1C (stereo unspecified)
inactive: [1] 22.8% | [2] 12.8% | [3] 8.05% | [4] 20.1% | [5] -3.75% | [6] 2.25%

Cc1cccc(-c2nc(N)nc(N)n2)c1
inactive: [1] 11.8% | [2] -9.45% | [3] -1.05% | [4] 18.6% | [5] 7% | [6] 22.4%

Cc1cc2c(c3ccccc13)C(O)c1ccccc1-2 (stereo unspecified)
inactive: [1] -7.85% | [2] 5.95% | [3] 1.5% | [4] -15.4% | [5] 3.85% | [6] -9.25%

CCC(Cc1ccccc1)C1=NC(C)(C)CC(C)O1 (stereo unspecified)
inactive: [1] 1.2% | [2] 3.95% | [3] -5.25% | [4] -20.6% | [5] -1.4% | [6] 25.4%

C=C(C)C1Cc2c(cc(OC)c3c(=O)c4cccc(O)c4oc23)O1 (stereo unspecified)
inactive: [1] 43.1% | [2] 15.4% | [3] -1.95% | [4] 25.4% | [5] -20.2% | [6] -21.4%

COC(=O)Oc1ccc(Cl)cc1Cl
inactive: [1] -18.1% | [2] -6.05% | [3] 15.9% | [4] -77.4% | [5] -8.25% | [6] 5.7%

CCOC(N)=C(C#N)C#N
inactive: [1] 12.6% | [2] 15.1% | [3] 3.45% | [4] 21.4% | [5] 23.1% | [6] 11.8%

[O-][n+]1c(/C=C/c2cccc3ccccc23)cccc1/C=C/c1cccc2ccccc12
inactive: [1] -8.6% | [2] 1% | [3] 42.8% | [4] 6.55% | [5] 29.4% | [6] 40.8%

CCN(CC)CCOC(=O)c1ccc(Cl)c(Cl)c1
inactive: [1] 13.8% | [2] -5.9% | [3] 19.9% | [4] -46.3% | [5] -6.6% | [6] -9.4%

CN1N=C(c2ccncc2)OC1c1ccc(C(F)(F)F)cc1 (stereo unspecified)
inactive: [1] 13.9% | [2] -20.6% | [3] 1.35% | [4] 11.3% | [5] -19.6% | [6] -12.5%

CCCNCc1cccc2ccnc(C)c12
inactive: [1] 40.9% | [2] 9.6% | [3] 0.45% | [4] 17.6% | [5] 15.9% | [6] 28.6%

Nc1ccn(C2OC(CO)C(O)C2Br)c(=O)n1 (stereo unspecified)
inactive: [1] 3.9% | [2] 8.75% | [3] 14.2% | [4] -12% | [5] -10.1% | [6] 14.1%

O=C(O)CCC(=O)Nc1ccc(Cl)cc1
inactive: [1] 8% | [2] 5.7% | [3] -0.05% | [4] -16.1% | [5] 5.15% | [6] 5.55%

CCOC(=O)c1ccc(-c2ccccc2)cc1
inactive: [1] -44.2% | [2] -28.9% | [3] -14.7% | [4] -7.25% | [5] -12.2% | [6] -15.3%

CCCCc1c[nH]n(C(N)=NCCSCc2nc[nH]c2C)c1=O
inactive: [1] -7.15% | [2] -18.4% | [3] -9.95% | [4] -20.2% | [5] -2.45% | [6] -4.75%
